# Data reported in PubChem BioAssay (Tox21).
# Records with an inconclusive call do not appear. A number with no mark means an inactive call. Calls of active or inactive are those of the source. The call rests on the fitted dose curve.
# Assay: qHTS assay to identify small molecule agonists or antagonists of the thyroid stimulating hormone receptor (TSHR) signaling pathway - wild type cell line counter screen (AID 1259384)
# Settings: HEK293 wild type, cAMP HTRF counter-screen, stronger effect = higher value; series mostly up to 92.4 µM; cAMP activity change: at the top concentration
# Description: U.S. Tox21 Program National Center for Advancing Translational Sciences [NCATS] NIH Chemical Genomics Center [NCGC] U.S. Environmental Protection Agency [EPA] National Institutes of Environmental Health Sciences [NIEHS] National Toxicology Program [NTP] U.S. Food and Drug Administration [FDA] Tox21 Assay Overview: TSHR is the receptor for thyrotropin (thyroid stimulating hormone or TSH), a member of the glycoprotein hormone family. TSH is released by the anterior pituitary gland and is the main regulator of thyroid gland growth and development. Upon binding circulating thyrotropin, a G-protein signal cascade activates adenylyl cyclase and […] cAMP concentration is increased. cAMP is a key second messenger involved extensively in cellular signal transduction pathways associated with the majority of G-protein coupled receptors (GPCRs). The activation of these GPCRs by neurotransmitters, lipids, nucleotides, peptides and hormones results in the activation or the inhibition of plasma membrane-bound adenylate cyclase through heterotrimeric G-proteins. A cell-based TSHR-Hek293 assay can be used to identify TSHR agonists. To eliminate the false positive compounds identified from screening a cell-based TSHR-Hek293 cell line, cAMP assay in a wild type Hek293 cells was used as a counter screening.
# Tox21 Assay Protocol Summary: Hek293 cells (wild type) were dispensed at 800 cells/4 uL/well in 1536-well white plates using a Multidrop dispenser. After the assay plates were incubated at a 37 C/5% CO2 incubator for 18 hrs, 23 nL of compounds dissolved in DMSO, positive controls or DMSO only was transferred to the assay plate by a pin tool, followed by 1 ul medium containing Ro20-1724. After 30 min of incubation at room temperature, 2.5 ul/well of cAMP-d2 and 2.5 ul/well of anti-cAMP-cryptate were added respectively into the assay plates using a Flying Reagent Dispenser. The plates were incubated at room temperature for 1 hr. The fluorescence intensity in the plates was measured using an Envision plate reader. Each test compound was measured at 15 concentrations and in triplicates.
# On the % scale 0 is the no-effect control and ±100 the full control effect.
Compound,cAMP activity change,outcome
CCC(C)Cl (stereo not given),-3.07%,
C=CCN1C[C@H](C)N([C@H](c2ccc(C(=O)N(CC)CC)cc2)c2cccc(OC)c2)C[C@H]1C,-5.48% [at 42.5 µM],
NCCc1cc(O)c(O)cc1O,-2.08% [at 42.5 µM],
C[C@H]1[C@@H]2Cc3ccc(O)cc3[C@@]1(C)CCN2C,4.59% [at 240 µM],
C[C@]12CC[C@H]3[C@@H](CCC4=CC(=O)CC[C@@H]43)[C@@H]1CC[C@@H]2OC(=O)CCc1ccccc1,2.11% [at 42.5 µM],
CCCBr,-3.43%,
O=CC=O,2.11%,
CCCC1CCCCN1 (stereo not given),-0.409% [at 42.5 µM],
COC1=CC(=O)O[C@@H](/C=C/c2ccc3c(c2)OCO3)C1,-3.22%,
Nc1ccccc1C(=O)OCC(O)CO (stereo not given),3.29% [at 42.5 µM],
CC[N+]1(C)CCCC(OC(=O)C(O)(c2ccccc2)c2ccccc2)C1 (stereo not given),-0.0241% [at 42.5 µM],
Clc1ccccc1,3.97%,
CN1CC[C@]23c4c5ccc(O)c4O[C@H]2[C@@H](O)C=C[C@H]3[C@H]1C5,-11.2%,
N#CC(C#N)=C(C#N)C#N,6.78%,
CC(C)c1ccc(OP(=O)(Oc2ccc(C(C)C)cc2)Oc2ccc(C(C)C)cc2)cc1,,inactive
COCc1cnc(C2=NC(C)(C(C)C)C(=O)N2)c(C(=O)O)c1 (stereo not given),-0.785%,
CCCC[P+](CC)(CCCC)CCCC (tested in a mixture with another compound),-2.04%,
CC(C)(C)NCC(O)c1ccccc1Cl (stereo not given),3.95% [at 42.5 µM],
Cc1nnc(-c2ccccc2)c(=O)n1N,0.48%,
CC(=O)NNc1ccccc1,-8.69%,

Compound,cAMP activity change,outcome
O=C(O)CCCOc1ccc(Cl)cc1Cl,,inactive
O=C1CC[C@@]2(O)[C@H]3Cc4ccc(O)c5c4[C@@]2(CCN3CC2CC2)[C@H]1O5,-5.29% [at 42.5 µM],
CC(Oc1cc(Cl)c(Cl)cc1Cl)C(=O)O (stereo not given),1.11%,
OC[P+](CO)(CO)CO,,inactive
CCOc1cccc(C2(N3CCN(c4ccccc4)CC3)CCC(C)CC2)c1 (stereo not given),-0.988%,
NP(N)(=O)NC(=O)c1ccc(F)cc1,-1.93% [at 42.5 µM],
O=S(=O)(Cl)Cl,0.938%,
O=C(O)C(F)(F)C(F)(F)C(F)(F)C(F)(F)C(F)(F)C(F)(F)C(F)(F)C(F)(F)F,1.98%,
CCCN(CCOc1c(Cl)cc(Cl)cc1Cl)C(=O)n1ccnc1,,inactive
O=C(Cc1ccccc1)c1ccccc1,1.39%,
CCNC(=O)NC(=O)/C(C#N)=N/OC,-1.43%,
CN1C[C@H](C(=O)N[C@]2(C)O[C@@]3(O)[C@@H]4CCCN4C(=O)[C@H](Cc4ccccc4)N3C2=O)C=C2c3cccc4[nH]cc(c34)C[C@H]21,-5.88% [at 42.5 µM],
CNC(=O)Oc1cccc(N=CN(C)C)c1,-2.46%,
C[N+]1(CCC(C(N)=O)(c2ccccc2)c2ccccc2)CCCCC1,-0.512% [at 42.5 µM],
O=C(O)c1cc(I)cc(I)c1I,-1.12%,
CCN(C(C)=O)c1cccc(-c2ccnc3c(C#N)cnn23)c1,0.0562% [at 42.5 µM],
CCOC(=O)C1OC1(C)c1ccccc1 (stereo not given),,inactive
O=C1c2ccccc2C(=O)N1SC(Cl)(Cl)Cl,,inactive
CCC(C)(C)O,1.66%,
C=CC(=O)OCC,0.0202%,
